The values below come from PubChem BioAssay (NCATS).

Results filed as inconclusive are left out. Where a call stands in place of a potency, no number is given. The source made the active and inactive calls. Calls come from the whole dose curve; as a rule, active = well fitted inhibition curve with a large enough effect; inconclusive = small, poorly fitted or top-dose-only effect; inactive = flat fitted curve, though single readings scatter.
Potency is the fitted concentration of half-maximal effect.

Phospholipid hydroperoxide glutathione peroxidase GPX4 (Homo sapiens), sequence (P36969 whole entry, looked up): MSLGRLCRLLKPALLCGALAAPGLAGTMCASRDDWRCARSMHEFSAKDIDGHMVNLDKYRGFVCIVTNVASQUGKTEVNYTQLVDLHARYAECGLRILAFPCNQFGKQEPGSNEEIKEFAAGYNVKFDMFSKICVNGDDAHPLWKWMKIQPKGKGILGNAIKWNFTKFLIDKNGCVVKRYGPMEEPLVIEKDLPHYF

The experiment addresses Phospholipid hydroperoxide glutathione peroxidase GPX4 (Homo sapiens) (UniProt P36969). The experiment in a line: Primary qHTS Assay for Inhibitors of Recombinant Selenoprotein Glutathione Peroxidase 4 (GPX4) (AID 1845192). Note: nearly all actives have a fitted effect of over 65% in size. The settings on record: recombinant GPX4, GR-coupled NADPH fluorescence, 15 min; series mostly up to 50 µM. The procedure, abridged: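 GR-coupled readout: 100 nM GR, 1 mM GSH, 0.5 mM NADPH; NADPH fluorescence (ex 340/em 450 nm) read at t=0 and after 15 min RT. GPX4 200 nM, preincubated 30 min with compound; substrate 0.5 mM CHP.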
For `C[C@H]1C[C@H]2[C@H]3CCC4=CC(=O)C=C[C@]4(C)[C@@]3(F)[C@@H](O)C[C@]2(C)[C@@]1(OC(=O)c1ccccc1)C(=O)CO`, the Potency entry is “inactive”. On to `CCCCCCCCCCCCC[N+](C)(C)Cc1ccccc1`, for which the Potency entry was “inactive”. Take `CC(O)C(CO)NC(=O)C1CSSCC(NC(=O)C(N)Cc2ccccc2)C(=O)NC(Cc2ccccc2)C(=O)NC(Cc2c[nH]c3ccccc23)C(=O)NC(CCCCN)C(=O)NC(C(C)O)C(=O)N1` (stereo not drawn): the Potency is 12.6 µM (active).

`CC(C)CC(NC(=O)CNC(=O)C(Cc1ccc(O)cc1)NC(=O)C(CO)NC(=O)C(Cc1c[nH]c2ccccc12)NC(=O)C(Cc1cnc[nH]1)NC(=O)C1CCC(=O)N1)C(=O)NC(CCCN=C(N)N)C(=O)N1CCCC1C(=O)NCC(N)=O` (stereo not drawn): the Potency entry is “inactive”. `CC(C)C(=O)OCC(=O)[C@@]12OC(C3CCCCC3)O[C@@H]1C[C@H]1[C@@H]3CCC4=CC(=O)C=C[C@]4(C)[C@H]3[C@@H](O)C[C@@]12C` (stereo partly drawn): the Potency entry is “inactive”.

As for `NCCC[C@H](NC(=O)[C@@H]1CCCN1C(=O)[C@@H]1CSSC[C@H](N)C(=O)N[C@@H](Cc2ccc(O)cc2)C(=O)N[C@@H](Cc2ccccc2)C(=O)N[C@@H](CCC(N)=O)C(=O)N[C@@H](CC(N)=O)C(=O)N1)C(=O)NCC(N)=O`, the Potency is 25.1 µM (active). With `Cn1nnnc1SCC1=C(C(=O)O)N2C(=O)[C@H](NC(=O)C(O)c3ccccc3)C2SC1` (stereo partly drawn), the Potency was 8.91 µM (active).

With `C=C1/C(=C/C=C2\CCC[C@]3(C)[C@@H]([C@H](C)CCCC(O)(C(F)(F)F)C(F)(F)F)CC[C@@H]23)C[C@@H](O)C[C@@H]1O`, the Potency is 14.1 µM (active).
